From PubChem
Rows were chosen to be rich in hits. Some 4.8% of all compounds tested hit in one or more screens of this group.
SMARCA2 act – SMARCA2 (BRM) function activators, primary screen, cell-based, luminescence, high throughput; AID 652017, 2013; activation, % at 9.1 µM; hit rate 1% among 370,000; MG213 cells, MMTV-luciferase reporter, dexamethasone, overnight; in the data active = activation above about 7.8%
hcDAF-12 act – H. contortus DAF-12 nuclear receptor activators, primary screen, cell-based, luminescence, HEK293, lit1-tk-luc reporter; HEK293 hcDAF-12 lit1-tk-luc reporter; 0% DMSO, 100% Δ7-dafachronic acid; activation, % at 6.8 µM; hit rate 1.4% among 370,000; AID 652067, 2013;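 active = activation above the mean of all tested compounds plus 3 SD, cut at about 5.5% in these data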
ssDAF12 agonist – S. stercoralis DAF-12 nuclear receptor activators, primary screen, cell-based, luminescence, HEK293, GRIP1 co-expression, lit1-tk-luc | HEK293 ssDAF-12/GRIP1 lit1-tk-luc reporter; % of 3 µM dafachronic acid response | activation, % at 6.8 µM | hit rate 1% among 370,000 | Nuclear hormone receptor DAF-12 (Strongyloides stercoralis) | AID 652126, 2013;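 active = activation above the mean over all tested compounds plus 3 SD, cut at about 0.9% in these data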
DAX1 inh-1 – DAX1 (NR0B1) inhibitors, primary screen, cell-based, HEK293, Gal4-DAX1, luciferase luminescence; inhibition, % at 6.75 µM; HEK293 Gal4-DAX1 luciferase reporter; AID 504766, 2011; hit rate 0.99% among 340,000; Nuclear receptor subfamily 0 group B member 1 (Homo sapiens), P51843;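 active = inhibition above the mean over all tested compounds plus 3 SD, cut at about 4.2% in these data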;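 also: inhibition shows as a rise in luminescence from relieved DAX1 repression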
hgDAF12 agonist – H. glycines DAF-12 receptor agonists, primary screen, cell-based, luminescence, HEK293, GAL4 fusion, UAS-luciferase. Nuclear hormone receptor DAF-12 (Heterodera glycines), GAL4 fusion. HEK293 GAL4-hgDAF12 UAS-luciferase reporter, agonist luminescence; normalized to butyrate control. hit rate 1.8% among 370,000. AID 687014, 2013. activation, % at 6.8 µM;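 active = activation above a cutoff set at the mean of all screened compounds plus 3 SD, cut at about 10% in these data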
DAX1 inh-2 – DAX1 (NR0B1) inhibitors on StAR promoter, primary screen, cell-based, luminescence, SF-1 (NR5A1), full-length DAX-1; hit rate 1.1% among 370,000; HEK293T StAR-luciferase reporter, SF-1/DAX-1 repression relief; inhibition, % at 6.8 µM;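 active = inhibition above the mean over all tested compounds plus 3 SD, cut at about 3.6% in these data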;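 also: higher inhibition means more luminescence from relief of DAX-1 repression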
DAX1 conf – DAX1 (NR0B1) inhibitors relieving SF-1 repression, confirmation, cell-based, luminescence, HEK293T, full-length DAX-1, SF-1 activated StAR promoter | HEK293T StAR-promoter luciferase reporter, SF-1/DAX-1 repression | AID 652134, 2013 | shares compounds with DAX1 inh-2 | hit rate 87% among 2,400 | inhibition, % at 6.8 µM;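 active = inhibition above the average of every tested compound plus 3 SD, cut at about 3.8% in these data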
Target sequence (P51843 whole entry, looked up): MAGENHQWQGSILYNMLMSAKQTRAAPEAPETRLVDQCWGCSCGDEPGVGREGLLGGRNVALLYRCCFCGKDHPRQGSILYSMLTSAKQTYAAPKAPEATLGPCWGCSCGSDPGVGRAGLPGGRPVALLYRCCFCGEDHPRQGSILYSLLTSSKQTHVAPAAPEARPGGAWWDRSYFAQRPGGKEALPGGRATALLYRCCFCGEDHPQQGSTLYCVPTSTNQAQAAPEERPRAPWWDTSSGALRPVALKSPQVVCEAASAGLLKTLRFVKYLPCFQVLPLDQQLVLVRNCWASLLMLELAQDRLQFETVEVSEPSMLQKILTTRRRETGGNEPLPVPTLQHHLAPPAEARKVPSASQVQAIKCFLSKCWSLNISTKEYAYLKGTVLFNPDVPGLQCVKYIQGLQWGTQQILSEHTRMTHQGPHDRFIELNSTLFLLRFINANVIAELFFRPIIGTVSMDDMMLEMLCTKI
SF1 AF2mut Luc – StAR reporter signal changes without DAX1, counter-screen for DAX1 inhibitor project, cell-based, luminescence, AF-2 mutant SF-1, transactivation | shares compounds with DAX1 inh-2 | hit rate 78% among 2,400 | inhibition, % at 6.8 µM | HEK293 StAR-luciferase, SF-1 AF2 mutant;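 active = inhibition above the mean of all tested compounds plus 3 SD, cut at about 3% in these data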
Numbers stand for hits; 0 = inactive; - = not tested or not shown.

SMILES	SMARCA2 act	hcDAF-12 act	ssDAF12 agonist	DAX1 inh-1	hgDAF12 agonist	DAX1 inh-2	DAX1 conf	SF1 AF2mut Luc
Cc1[nH][nH]c(=O)c1N=Nc1ccc(S(N)(=O)=O)cc1	0	0	0	-	0	0	-	-
COc1ccc(C(=O)NCCS(=O)(=O)NCCc2ccccc2)cc1	0	0	0	0	0	4.8	3.8	0
COc1cccc(CN(C)[C@H]2C[C@H]3c4[nH]c5ccccc5c4CCN3C[C@H]2[C@H](C)O)c1OC	0	0	0	-	0	0	-	-
CCN(CC)C(=O)CC[C@H]1CC[C@]2(CCCN(C(=O)c3ccc4ccccc4n3)C2)O1	0	0	0	-	0	0	-	-
Cc1ccc2nc(NC(=O)COC(=O)c3cccnc3)sc2c1	0	0	0	0	12	5.6	4.0	0
O=C(Nc1ccc(Br)cc1)N1CCc2ccccc2C1	0	0	0	0	0	5.3	5.5	3.0
Cn1ccnc1SCC(=O)Nc1ccc(SC(F)F)cc1	0	0	0	0	0	6.2	8.4	5.3
CCCC1CCC2(CCCN2CCOC(=O)Nc2ccccc2)CC1 (stereo not drawn)	-	0	0	-	0	-	-	-
COc1ccccc1CN1CCC(CNS(=O)(=O)c2cc(-c3onc(C)c3C)ccc2OC)CC1	0	0	0	0	0	4.6	0	3.1
O=C(CN1CCN(S(=O)(=O)c2ccc(Cl)cc2)CC1)NCC1(N2CCOCC2)CCCCC1	0	0	0	0	0	4.7	0	0
Cc1nn(C)cc1CNC(=O)C1(C)CC1(Cl)Cl (stereo not drawn)	0	0	0	0	0	0	-	-
COC(=O)c1cc(C(c2ccccc2O)C2CCC(C)(C)O2)n2ccccc12 (stereo not drawn)	0	0	0	-	0	0	-	-
COc1cc(-n2c(C)nc3cc(C(=O)N4CCN(C(C)=O)CC4)ccc32)cc(OC)c1OC	0	0	0	-	0	0	-	-
COc1cccc(-c2nc3ccc(C(=O)N4CCCC(O)C4)cc3o2)c1 (stereo not drawn)	0	0	0	0	0	5.3	7.4	7.4
Cc1ccc(NC(=O)CCc2c(C)nn(-c3ccc(N4CCCCC4)nn3)c2C)cc1F	0	0	0	0	11	10	8.2	4.0
CCOC(=O)CSc1nc2cc(C)cc(C)c2cc1C#N	0	0	0	0	0	0	-	-
O=C(COC(=O)/C=C/c1ccc2c(c1)OCO2)Nc1ccccc1	0	0	0	0	0	0	-	-
CC(=O)c1c(C)[nH]c(C(=O)OCc2nc3ccsc3c(=O)[nH]2)c1C	0	0	0	0	12	7.1	4.7	3.2
CCc1sc(C(=O)NCc2ccco2)cc1Br	0	0	0	0	0	0	-	-
CCn1cc(Cl)c(C(=O)Nc2ccc3c(c2)OCCO3)n1	0	0	0	0	13	6.1	9.7	5.5
COc1ccc(NC(=O)CSc2nccn2Cc2ccco2)cc1	0	0	0	0	0	5.2	6.8	6.0
CCn1c2ccccc2c2cc(NC(=O)N3CCCCC3)ccc21	0	0	0	0	0	4.7	10	5.4
COc1cc(C)ccc1OCC(=O)Nc1ccc2c(c1)OCO2	0	0	0	0	0	6.2	7.7	6.3
CCOC(=O)c1sc(NC(=O)CSc2nccn2C)nc1C	0	0	0	0	0	5.7	6.8	4.8
O=c1/c(=C/c2cccc3ccccc23)sc2ncnn12	0	0	0	0	0	0	-	-
SMILES	SMARCA2 act	hcDAF-12 act	ssDAF12 agonist	DAX1 inh-1	hgDAF12 agonist	DAX1 inh-2	DAX1 conf	SF1 AF2mut Luc
COc1cc2nn(-c3ccccc3N)nc2cc1OC	0	0	0	0	11	4.7	6.7	4.8
COc1ccccc1NC(=O)OCCN1CCCC12CCC(c1ccccc1)CC2 (stereo not drawn)	-	0	0	-	0	-	-	-
Cc1nc2ccc(NC(=O)CS(=O)(=O)c3ccccc3)cc2s1	0	0	0	0	0	6.0	5.6	3.0
O=C(NCC1(N2CCCCC2)CCCCC1)c1cccc(S(=O)(=O)Nc2ccc(F)cc2)c1	0	0	0	0	0	5.0	5.2	0
O=C(NCC1(N2CCCCC2)CCCCC1)c1cccc(NS(=O)(=O)c2ccccc2)c1	0	0	0	0	0	6.9	8.3	4.1
O=C(/C=C/c1ccco1)Nc1ccccc1C(=O)O	0	0	0	-	13	4.6	9.3	5.7
COCCNC(=O)C[C@H]1CC[C@H]2[C@@H](COc3ccc(NC(=O)Nc4cccc(F)c4)cc3C(=O)N2C)O1	0	0	0	-	0	0	-	-
COc1ccc(C(=O)Nc2nnc(SCC(=O)NC3CCCC3)s2)c(OC)c1	0	0	2.3	0	11	10	8.4	0
Cc1cc(NC(=O)c2c(F)cccc2Cl)n(-c2nc3ccccc3[nH]2)n1	0	0	0	0	0	0	-	-
CC(C)(C)S(=O)N1C[C@@H]2CC(=O)C(c3ccccc3)=C2[C@H]1CCO (stereo partly drawn)	0	0	0	-	0	0	-	-
CNc1cc(-c2ccc(OC)c(OC)c2)ncn1	0	0	0	-	12	5.3	9.5	4.8
COC(=O)[C@]12C[C@H](CC(=O)N3CCCCC3)C(=O)N(CCC3=CCCCC3)C1=C[C@H](C(C)(C)C)O[C@@H]2C	0	0	0	-	0	0	-	-
CC(C)CCNC(=O)CSc1nc2c(c(=O)[nH]1)CCC2	-	0	0	-	0	-	-	-
CCN1CCN(Cc2ccc(NC(=O)Nc3ccccc3)cc2)CC1	-	-	-	0	-	-	-	-
CC(CC(=O)N(CCC1=CCCCC1)c1c(N)n(Cc2ccccc2)c(=O)[nH]c1=O)c1ccccc1 (stereo not drawn)	0	0	0	0	0	6.3	0	0
Cc1csc(NC(=O)c2ccccc2O)n1	0	0	0	0	0	0	-	-
COc1c(C=O)c2c(c(OC)c1OC)-c1ccc(OC)c(=O)cc1C(NC(C)=O)CC2 (stereo not drawn)	0	0	0	0	0	5.1	21	0
